± gives the standard deviation of the averaged measurements.
Key:
Settings in all cases: concentration: 10 µM; 24 h
HCC1569 [1] = experiment: cell number relative to DMSO (% of DMSO); higher = more cells (less growth inhibition / toxicity)
Procedure, shortened: (§1)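 HCC1569 and TDF cells (800 per well, 384-well plates, RPMI with 10% FBS) were treated with compounds at 10 µM for 24 h at 37 °C, in triplicate. Cells were fixed in 3.7% formaldehyde and stained with a rabbit anti-H1.0 antibody, an AlexaFluor 647 secondary and DAPI; six fields per well were imaged at ×10. H1.0 nuclear intensity or cell number is expressed as percent of the plate DMSO control, taking the median of replicates. HCC1569 values were smoothed for positional effects.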

TDF [2] = experiment: as above
Procedure, shortened: as §1

TDF [3] = experiment: H1.0 immunofluorescence intensity relative to DMSO (% of DMSO); higher = stronger H1.0 induction, active = 120 or more
Procedure, shortened: as §1

HCC1569 [4] = experiment: H1.0 immunofluorescence intensity relative to DMSO (% of DMSO); higher = stronger H1.0 induction, active = 140 or more
Procedure, shortened: as §1
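Wherever H1.0 immunofluorescence intensity relative to DMSO is given: TDF is a line of transformed human dermal fibroblasts of mesenchymal origin.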
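Wherever cell number relative to DMSO is given: TDF denotes transformed human dermal fibroblasts of mesenchymal origin.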

Structure (SMILES) | cell number (HCC1569 [1]) | cell number (TDF [2]) | H1.0 immunofluorescence intensity (TDF [3]) | H1.0 immunofluorescence intensity (HCC1569 [4])
COc1c(O)cc2oc(-c3ccc(O)cc3)cc(=O)c2c1O [5,7-dihydroxy-2-(4-hydroxyphenyl)-6-methoxy-4H-chromen-4-one] | 92.6 | 102 | 88 (inactive) | 106 (inactive)
c1cc(-c2sc(-c3ccncc3)c(-c3ccncc3)c2-c2ccncc2)ccn1 [4-[3,4,5-tri(4-pyridinyl)-2-thienyl]pyridine] | 98.5 | 95.1 | 98 (inactive) | 98.9 (inactive)
Cl.Cl.Cl.Cl.NCCCNCCCCNCCCN [Spermine tetrahydrochloride] | 102 | 104 | 92.3 (inactive) | 86.7 (inactive)
CCN(CC)CC#CCOC(=O)C(O)(c1ccccc1)C1CCCCC1.Cl (stereo not given) [Oxybutynin Chloride] | 101 | 101 | 94.5 (inactive) | 97.4 (inactive)
CC=C(C)C(=O)OC1CC(C)=CC(=O)C2(C)CCC(O)(C(C)C)C12 (stereo not given) [Lapidin] | 104 | 102 | 95.4 (inactive) | 93.9 (inactive)
OC1C=CC(Br)C(O)C1O (mixture of isomers) [6-Bromo-4-cyclohexene-1,2,3-triol Mixed Isomers] | 99.9 | 105 | 97.5 (inactive) | 112 (inactive)
O=C(COc1ccc(C(=O)c2ccccc2)cc1)NC1CCN(Cc2ccccc2)CC1 [2-(4-benzoylphenoxy)-N-(1-benzyl-4-piperidinyl)acetamide] | 81.9 | 78.3 | 118 (inactive) | 158 (active)
Cl.Cl.NCCNS(=O)(=O)c1cccc2cnccc12 [H-9 dihydrochloride] | 102 | 90.7 | 107 (inactive) | 100 (inactive)
Cc1nnc(SCC2=C(C(=O)[O-])N3C(=O)C(NC(=O)Cn4cnnn4)C3SC2)s1.[Na+] (stereo not given) [Cefazolin sodium] | 101 | 116 | 87.2 (inactive) | 89.5 (inactive)
CCCCCCCCC=CCCCCCCCCCCCCC(=O)O [14(E)-Tricosenoic acid] | 98.3 | 98.1 | 93.3 (inactive) | 104 (inactive)
CCOC(=O)C1=C(C)NC(C)=C(C(=O)OCC)C1 [Diludin] | 97.2 | 103 | 93.7 (inactive) | 97.2 (inactive)
Br.C=CCN1CCc2c(cc(O)c(O)c2Cl)C(c2ccccc2)C1 (racemic) | 94.1 | 79.4 | 96.2 (inactive) | 107 (inactive)
CC(C)n1c(C=CC(O)CC(O)CC(=O)O)c(-c2ccc(F)cc2)c2ccccc21 (stereo not given) [Fluvastatin] | 96.3 | 64.5 | 148 (active) | 103 (inactive)
CCCCN(CCCC)CC(O)c1cc(Cl)cc2c1-c1ccc(Cl)cc1/C2=C/c1ccc(Cl)cc1 (stereo not given) | 103 | 108 | 90.7 (inactive) | 104 (inactive)
O=c1cc(-c2ccccc2)[nH]c2nc(Cl)ccc12 [7-Chloro-4-hydroxy-2-phenyl-1,8-naphthyridine] | 76.7 | 20.4 | 141 (active) | 116 (inactive)
CC(=O)Oc1ccccc1C(=O)O [Acetylsalicylic acid] | 101 | 98.8 | 89.6 (inactive) | 88.3 (inactive)
C#CCN(C)Cc1ccccc1.Cl [Pargyline hydrochloride] | 114 | 105 | 91.7 (inactive) | 101 (inactive)
C[C@@H](Oc1cc(-c2cnn(C3CCNCC3)c2)cnc1N)c1c(Cl)ccc(F)c1Cl | 59.6 | 36.3 | 161 (active) | 136 (inactive)
NC1CONC1=O (racemic) [DL-Cycloserine] | 101 | 96.8 | 92 (inactive) | 92.3 (inactive)
O=C1CCC(N2C(=O)c3ccccc3C2=O)C(=O)N1 (stereo not given) [Thalidomide] | 101 | 102 | 97.1 (inactive) | 96.7 (inactive)
COC(=O)c1c(C)[nH]c(C)c1C(=O)c1ccccc1Cc1ccccc1 | 102 | 102 | 92.3 (inactive) | 129 (inactive)
CC(C(=O)O)c1ccc(-c2ccccc2)c(F)c1 (stereo not given) [Flurbiprofen] | 98.6 | 101 | 97.4 (inactive) | 101 (inactive)
NCCCS(=O)(=O)[O-].[Na+] [3-Amino-1-propanesulfonic acid sodium] | 94.4 | 99.3 | 93.2 (inactive) | 91.9 (inactive)
CCCCCCCCCCCCCC=CC(O)C(CO)NC(=O)CCCCCCCCCCCCCCC (stereo not given) [C16 Ceramide] | 96.6 | 95.3 | 102 (inactive) | 97.5 (inactive)
Cn1nc2c3c(cccc31)C(=O)c1ccccc1-2 [JNK Inhibitor,                    Negative Control] | 102 | 95.3 | 90.4 (inactive) | 136 (inactive)

Structure (SMILES) | cell number (HCC1569 [1]) | cell number (TDF [2]) | H1.0 immunofluorescence intensity (TDF [3]) | H1.0 immunofluorescence intensity (HCC1569 [4])
CCCCCC=CCC=CCC1OC1CC=CCCCC(=O)O (stereo not given) [8,9-Epoxyeicosatrienoic acid] | 103 | 101 | 97.7 (inactive) | 104 (inactive)
N[C@H](CCC(=O)NCS(=O)(=O)O)C(=O)O [gamma-D-Glutamylaminomethylsulfonic acid] | 101 | 109 | 96.1 (inactive) | 93.6 (inactive)
Cl.NC12CC3CC(CC(C3)C1)C2 [Amantadine.HCl] | 103 | 103 | 92.2 (inactive) | 99 (inactive)
CCOC(=O)c1c2c3c(cccc3[nH]c1=O)C(=O)c1ccccc1-2 | 99.7 | 108 | 94.2 (inactive) | 99.9 (inactive)
COc1ccc2c(c1)c(CC(=O)O)c(C)n2Cc1ccc(Cl)cc1 [1-(4-Chlorobenzyl)-5-methoxy-2-methylindole-3-acetic acid] | 104 | 91 | 96.8 (inactive) | 103 (inactive)
O=C(c1ccc(Cl)c(S(=O)(=O)NCC2CCCO2)c1)N1CCN(c2ncccn2)CC1 (stereo not given) [Adenosine Kinase Inhibitor] | 86.3 | 103 | 89.5 (inactive) | 116 (inactive)
CNCCC(Oc1ccccc1C)c1ccccc1 (stereo not given) [Tomoxetine] | 101 | 112 | 103 (inactive) | 102 (inactive)
CC(C)C(=O)c1c(C(C)C)nn2ccccc12 [Ibudilast] | 101 ± 4.1 | 97.7 ± 1.3 | 93.1 (inactive) | 94.5 (inactive)
COc1cc(-c2oc3cc(O)cc(O)c3c(=O)c2OC2OC(CO)C(O)C(O)C2O)cc(OC)c1O (stereo not given) [Syringetine-3-glucoside] | 102 | 93 | 101 (inactive) | 90.4 (inactive)
COCC(=O)OC1(CCN(C)CCCc2nc3ccccc3[nH]2)CCc2cc(F)ccc2C1C(C)C.Cl.Cl (stereo not given) [Mibefradil dihydrochloride] | 84.2 | 90.1 | 111 (inactive) | 124 (inactive)
O=C1CC(c2ccc(O)c(O)c2)Oc2cc(OC3OC(CO)C(O)C(O)C3O)cc(O)c21 (stereo not given) [Eriodictyol-7-O-glucoside] | 101 | 94.3 | 97.7 (inactive) | 89.3 (inactive)
CCCCCCCCCCCCCCCC(=O)NCCO [Palmitoylethanolamide] | 104 | 101 | 92.4 (inactive) | 90.6 (inactive)
NC(N)=Nc1nc(CSCCC(N)=NS(N)(=O)=O)cs1 | 103 | 110 | 91.1 (inactive) | 108 (inactive)
CC1CCN(CCC2CCCN2S(=O)(=O)c2cccc(O)c2)CC1.Cl (stereo not given) | 102 | 109 | 92.1 (inactive) | 107 (inactive)
COCc1nc2c([nH]1)c(=O)n(C)c(=O)n2CC(C)C [8-Methoxymethyl-3-isobutyl-1-methylxanthine] | 104 | 110 | 92.4 (inactive) | 93.2 (inactive)
CCOC(=O)CCNc1cc(N2CCc3ccccc3CC2)nc(-c2ccccn2)n1 | 78.8 | 20.8 | 171 (active) | 113 (inactive)
Cl.Cl.Fc1ccc(C(c2ccc(F)cc2)N2CCN(CC=Cc3ccccc3)CC2)cc1 [Flunarizine dihydrochloride] | 101 | 110 | 89.1 (inactive) | 97.3 (inactive)
CC(C)S(=O)(=O)N[C@H]1CCOC[C@@H]1c1ccc(-c2ccc(C#N)s2)cc1 | 100 | 98.3 | 96.5 (inactive) | 104 (inactive)
CCc1cccc(N(C)C(N)=Nc2cccc3ccccc23)c1.Cl | 87.1 | 90 | 115 (inactive) | 95.9 (inactive)
CCN(CC)CCCC(C)Nc1ccnc2cc(Cl)ccc12 (stereo not given) [Chloroquine] | 101 | 99.6 | 98.2 (inactive) | 93.6 (inactive)
CCCCCCCCCCCC(=O)O [Dodecanoic acid] | 100 | 102 | 103 (inactive) | 101 (inactive)
Cl.c1ccc2c(CC3=NCCN3)cccc2c1 [Naphazoline hydrochloride] | 96.1 | 108 | 91.2 (inactive) | 90.2 (inactive)
CS(=O)(=O)Nc1ccc(-c2coc3cc(OCc4cccc(C(=O)O)c4)ccc3c2=O)cc1 | 101 | 109 | 90.9 (inactive) | 107 (inactive)
Cc1ccc(C(=CCN2CCCC2)c2ccccn2)cc1.Cl [Trans-triprolidine.HCl] | 100 | 95.5 | 99 (inactive) | 110 (inactive)
C[N+](C)(C)C(Cc1c[nH]c(=S)[nH]1)C(=O)[O-] [L-Ergothioneine] | 107 | 102 | 101 (inactive) | 100 (inactive)

Source: the supplement of paper PMC7156485
